Source: PubChem BioAssay
An excerpt weighted towards active compounds, which were near 1.5% of everything screened.
BH1578 lux ind: quorum light induction in luxS cqsA deficient V. cholerae; 350,000 tested, 0.16% active; AID 588436; activation, % at 18.7 µM; V. cholerae BH1578 lux reporter, luminescence, 6 h; in the data active = activation mostly above about 9.7%, no sharp cut-off
TcdB inh: blocks C. difficile toxin B glycohydrolase activity; TcdB glycohydrolase enzymatic assay, plate reader; 350,000 tested, 0.24% active; AID 652162; P18177; inhibition, % at 9.99 µM; in the data active = inhibition above about 10%
CCHF vOTU inh: blocks the CCHF virus ovarian tumor domain protease | CCHFV vOTU protease, Pep-AMC fluorescence | inhibition, % at 11.5 µM | 370,000 tested, 0.55% active | AID 651958; in the data active = inhibition above about 30%; also: 0% = vehicle wells with enzyme and 100% = no enzyme wells
SSB-PriA inh: blocks PriA binding to SSB C-terminal tail. AlphaScreen SSBct-PriA binding, biotinylated peptide. inhibition, % at 33 µM. 430,000 tested, 0.6% active. AID 1272365; in the data active = inhibition mostly above about 37%, no sharp cut-off; inactive = mostly below about 20%;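 also: plate controls were negative control peptide for no effect and reference peptide for full effect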
PrPC TRFRET: reduces human prion protein on the cell surface | P04156 | cell surface PrPC, TR-FRET read-out | inhibition, % at 13.8 µM | 370,000 tested, 0.43% active | AID 720596; in the data active = inhibition above about 24%; also: 0% = median of the test wells and 100% = reference compound wells
DUSP3 inh: inhibitors of human VHR1 phosphatase (DUSP3); P51452; recombinant VHR phosphatase, pNPP absorbance; inhibition, % at 13.3 µM; 290,000 tested, 0.52% active; AID 1654; in the data active = inhibition above about 50%
Target sequence (P51452 whole entry, looked up): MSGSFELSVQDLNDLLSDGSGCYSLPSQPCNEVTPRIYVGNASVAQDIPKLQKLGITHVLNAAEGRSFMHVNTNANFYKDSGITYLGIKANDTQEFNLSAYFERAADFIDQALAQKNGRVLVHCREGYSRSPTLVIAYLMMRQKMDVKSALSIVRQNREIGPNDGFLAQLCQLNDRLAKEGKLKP
* = called active by the depositor; i = inactive; / = no result shown; ! = not active in a repeat.

SMILES | BH1578 lux ind | TcdB inh | CCHF vOTU inh | SSB-PriA inh | PrPC TRFRET | DUSP3 inh
COc1ccc(C=C2SC(=S)N(CCCC(=O)Nc3ccc(C(=O)O)c(O)c3)C2=O)cc1OC | 1.1 | 1.5 | 22.4 | / | -43.6 | /
O=C(Nc1ccc(Cl)c(Cl)c1)c1ccc2nnsc2c1 | / | / | / | -23.0 | / | /
Cc1cccc(C(=O)OCC(=O)Nc2c(C)nn(-c3ccccc3)c2C)c1O | -0.7 | 2.4 | -4.3 | -3.9 | -1.6 | /
COC1(CNC(=O)NC(C)(C)C)Cc2ccccc2C1 | / | / | / | -11.0 | / | /
Cc1ccc(Nc2nc(N3CCOCC3)nc(N3CCOCC3)n2)cc1 | -0.2 | / | -5.8 | 7.7 | -5.9 | 50.8*
CCOC(=O)C(C(=O)OCC)C(=O)c1cc(OC)c(OC)c(OC)c1 | i | / | 6.8 | -1.3 | -2.8 | 51.8*
CN(C)c1ccc(Cl)c(NC(N)=S)c1 | -0.4 | 27.3* | 15.7 | / | 1.6 | /
C[C@@H]1C=C[C@](Cc2ccccc2)(C(=O)NCC2CC2)N1C(=O)c1ccccc1 | i | 11.2* | 5.0 | -20.4 | -0.9 | 7.6
CC(C)c1ccc(NC2CCCN(C(=O)c3ccccc3-c3ncc[nH]3)C2)cc1 (stereo not drawn) | i | 0.4 | 8.9 | 3.9 | 6.2 | 56.8*
Cc1oc(-c2ccc(Cl)cc2[N+](=O)[O-])cc1C(=O)Nc1cccc(F)c1 | / | / | / | 35.0* | / | /
NC(=O)c1cccc2ccccc12 | i | 2.0 | 2.0 | -9.9 | -1.1 | 25.0
Cc1sc2ncnc(N3CCN(c4ncccn4)CC3)c2c1C | i | / | 1.2 | -2.1 | 10.9 | 57.9*
CCN(Cc1ccc(OC)c(COC)c1)CC1CCCN(CCc2cccc(OC)c2)C1 (stereo not drawn) | -0.9 | 0.5 | 12.2 | -10.2 | -5.0 | 53.6*
CCc1ccc2nc(N(CCCN(C)C)C(=O)c3ccc(C(=O)c4ccccc4)cc3)sc2c1 | i | 0.2 | 3.2 | 47.0*! | -19.6 | 25.7
COc1ccc(S(=O)(=O)N2CCOC2CNC(=O)C(=O)NCCCn2ccnc2)cc1 (stereo not drawn) | / | / | / | 102.5* | / | /
N#Cc1cccnc1OC1CCN(C(=O)c2ccsc2)CC1 | / | / | / | -26.0 | / | /
Cc1ccc(N/N=C/c2c(O)n(-c3ccccc3)c(=O)[nH]c2=O)cc1 | -0.3 | 14.4* | 7.4 | / | 5.9 | -16.0
Oc1cccc(C=NNC(=S)NCCN2CCOCC2)c1O | / | / | / | 58.2* | / | /
S=c1[nH]c(-c2ccccc2)cs1 | i | 17.3* | 11.2 | 11.4 | -2.9 | 12.9
CC1(C)NC(=O)N(CCCCOc2ccc3ccccc3c2Cl)C1=O | -1.9 | / | -1.7 | -15.0 | -3.3 | -4.6
Cc1cc(N2C(=O)C(O)=C(C(=O)c3ccco3)C2c2cccc(O)c2)no1 (stereo not drawn) | 0.9 | 2.8 | 7.3 | 2.2 | -0.1 | -5.9
CN(C)CCCNC(=O)c1ccccn1 | i | / | -1.2 | 1.2 | -1.9 | 11.9
c1ccc(-c2nn(Cc3ncco3)c3ccccc23)cc1 | / | / | / | / | 8.7 | /
O=[N+]([O-])c1ccc(N2CCNCC2)c2ncccc12 | / | / | / | 53.0* | / | -5.4
COC(=O)c1ccc(S(=O)(=O)NCC(OC)c2ccccc2Cl)cc1 (stereo not drawn) | / | / | / | 11.0 | / | /
SMILES | BH1578 lux ind | TcdB inh | CCHF vOTU inh | SSB-PriA inh | PrPC TRFRET | DUSP3 inh
O=C(Cc1csc2nc(-c3ccccc3)cn12)Nc1ccc(F)c(F)c1 | / | / | / | 1.0 | / | /
Oc1c(CN2CCOCC2)cc(CN2CCOCC2)cc1CN1CCOCC1 | i | 1.4 | -4.0 | -5.6 | -2.7 | /
CCN(CC)CCNC(=O)c1ccc2c(c1NCCO)C(=O)c1ccccc1C2=O | -0.4 | 2.5 | 58.9* | 15.7 | 7.8 | 23.9
O=C(Cc1csc2nc(-c3ccccc3)cn12)N1CCN(C(=O)c2ccoc2)CC1 | / | / | / | 3.0 | / | /
Cc1cccc(N(C)S(=O)(=O)c2c(C)[nH]c(C)c2C(=O)N2CCCC2)c1 | i | 1.9 | 9.6 | 3.0 | 2.1 | 54.2*
Cc1ccccc1NC(=O)CNc1ccc(Cl)c(C(F)(F)F)c1 | -0.6 | / | 0.4 | -35.5 | 4.8 | 58.3*
O=C(CCS(=O)(=O)c1cccs1)Nc1ccc(C(=O)NCc2ccccc2)cc1 | 0.4 | / | 6.0 | -6.1 | -0.8 | 53.3*
CCOc1ccc(C=Nc2cccc3ncccc23)cc1 | -0.3 | 0.2 | 13.8 | 77.4* | -5.2 | 10.8
CSc1ccc(/C=N/NC(=O)c2ccc(O)cc2)cc1 | i | 0.8 | 6.7 | / | 8.6 | 59.9*
C=C1CCN(c2ccc(C(=O)NCc3ccccc3)cc2[N+](=O)[O-])CC1 | 2.2 | 1.3 | 10.2 | 13.4 | -2.9 | 8.9
Cc1cc(C)c(C(=O)CSc2cccc3cccnc23)cc1C | / | / | / | 58.8* | / | /
Cc1cc(=O)oc2c(N)c(O)ccc12 | -0.2 | 11.6* | -1.4 | 8.5 | -6.8 | 8.4
CC(=O)c1ccc(NC(=O)CN2C(=O)CCSc3ccccc32)cc1 | / | / | / | -8.0 | / | /
CCC/C=N\NC(=O)c1cccc(O)c1 | / | / | / | -15.0 | / | /
Cc1cccn2cc(-c3cccc(N)c3)nc12 | / | / | / | 52.0* | / | /
COc1ccc(-c2cnc3c(c2)C(=O)N([C@@H](C)CO)C[C@H](C)[C@H](CN(C)C(=O)C2CCCCC2)O3)cc1 | / | 12.2* | / | / | / | /
C[C@@H]1CN(c2c(F)c(F)c3c(=O)c(C(=O)O)cn(C4CC4)c3c2F)C[C@H](C)N1 | -1.2 | 0.6 | -6.2 | 4.7 | 1.2 | 58.2*
O=C(Cc1cc(-c2ccc(Cl)cc2)on1)Nc1ccc(F)c(F)c1 | / | / | / | 0.0 | / | /
O=C(CSc1n[nH]c(-c2ccccn2)n1)Nc1ccccc1 | -0.5 | -0.2 | -3.0 | 82.2* | 4.2 | 9.6
O=C(Nc1nc(-c2ccccn2)cs1)C1(n2cnnn2)CCCCC1 | / | / | / | 158.5* | / | /
O=C(NC1CCCC1)C1CCCN(C(=O)Nc2ccccc2)C1 (stereo not drawn) | i | 0.0 | -0.2 | -3.5 | -1.8 | 3.5
Fc1ccc(/C=C\c2nccc3c2[nH]c2ccccc23)cc1 | i | 11.5* | -36.0 | -14.8 | 4.2 | 21.5
O=C(O)CNC(=O)CC1SC(=NN=C2CSC(=O)N2)NC1=O (stereo not drawn) | / | / | / | 95.5* | / | /
CCOc1ccccc1NC(=O)COc1ccc2c(c1)OCO2 | -0.3 | -2.2 | 9.6 | -9.4 | 3.3 | 11.8
COc1cc(Br)cc(/C=C/c2ccc3cccc(O)c3n2)c1OC | 0.8 | 0.5 | -15.3 | 0.6 | -10.2 | /
OCc1ccc(-c2nn(Cc3ccccc3)c3ccccc23)o1 | -0.3 | 0.8 | -4.2 | 41.5* | 10.5 | /
CN(C)CCCN(C(=O)c1ccc(S(=O)(=O)N(C)C2CCCCC2)cc1)c1nc2c(F)cccc2s1 | / | / | / | 26.0 | / | /
O=c1oc2cc(S(=O)(=O)N3CCOCC3)ccc2n1Cc1ccc([N+](=O)[O-])cc1 | / | / | / | 48.0* | / | /
COc1ccc(C2C(=C(O)c3ccc(F)cc3)C(=O)C(=O)N2CCCN2CCOCC2)cc1OC (stereo not drawn) | / | / | / | -2.2 | / | /
CCc1cccc(C)c1NC(=S)NCc1ccc2c(c1)cc(C)n2C | -0.2 | 0.8 | -0.1 | 52.9* | 10.1 | -14.8
